From PubChem BioAssay (Tox21)
Inconclusive results are not listed. Activity calls are given as the source filed them. Unless noted, the call rests on the fitted dose curve; in most records, active means well fitted curve in the direction sought with a large enough effect in the repeat runs; inconclusive means weak or mixed curves; inactive means no such curve, though single readings can be large; an effect the other way counts as inactive or inconclusive.

What was measured:
[1] = target: Luciferin 4-monooxygenase (Photinus pyralis) (UniProt P08659); assay: qHTS assay to identify small molecule inhibitors of firefly luciferase (AID 1224835); further: series mostly up to about 120 µM; nearly all actives have a fitted effect of over 25% in size
In short: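 Quantitative HTS format; KM concentrations of both substrates. Purified P. pyralis FLuc activity quantified from luminescence images.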

[2] = qHTS assay to identify small molecule agonists of the constitutive androstane receptor (CAR) signaling pathway - cell viability counter screen (AID 1224836); further: series mostly up to about 92 µM; nearly all actives have a fitted effect of over 45% in size
In short: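 Cells were seeded and incubated 4 hrs. Compounds were added across 15 concentrations together with PK11195 at 0.75 uM final. Plates were incubated 23 hrs at 37 C. CellTiter-Fluor was added and fluorescence measured.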

[3] = qHTS assay to identify small molecule antagonists of the constitutive androstane receptor (CAR) signaling pathway - cell viability counter screen (AID 1224837); further: series mostly up to about 92 µM; nearly all actives have a fitted effect of over 45% in size
In short: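 HepG2-CYP2B6-hCAR cells, 2500/well, 4 hr pre-incubation; compound titration, 15 conc.; CITCO 50 nM final; 23 hr, 37 C/5% CO2; CellTiter-Fluor, fluorescence intensity.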

[4] = target: Nuclear receptor subfamily 1 group I member 3 (Homo sapiens) (UniProt Q14994); assay: qHTS assay to identify small molecule antagonists of the constitutive androstane receptor (CAR) signaling pathway (AID 1224838);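 further: HepG2 cells stably expressing hCAR with CYP2B6 luciferase reporter stimulated by CITCO; nearly all actives have a fitted effect of over 40% in size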
In short: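 HepG2-CYP2B6-hCAR cells; 4 h pre-incubation; cpd (15 conc) + CITCO 50 nM final; 24 h, 37 C/5% CO2; ONE-Glo, luminescence.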

[5] = target: Nuclear receptor subfamily 1 group I member 3 (Homo sapiens) (UniProt Q14994); assay: qHTS assay to identify small molecule agonists of the constitutive androstane receptor (CAR) signaling pathway (AID 1224839);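 further: HepG2 cells stably carrying human CAR and a CYP2B6 luciferase reporter; series mostly up to about 92 µM; nearly all actives have a fitted effect of over 15% in size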
In short: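 Cells were plated and incubated 4 hrs, then dosed with compounds at 15 concentrations. PK11195 was added to 0.75 uM final. After 24 hrs at 37 C, luciferase luminescence was measured.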

[6] = qHTS assay to identify small molecule agonists of the estrogen related receptor signaling pathway with the pleiotropic PPARgamma coactivator (PGC) from Tox21 10K library (AID 1224842); further: nearly all actives have a fitted effect of over 15% in size
In short: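 PGC/ERR reporter cells (NTP line) were seeded 2,000 per well, rested 6 h at 37 C/5% CO2, then pin-dosed with compounds in DMSO for 18 h at 37 C; luciferase read by One-Glo luminescence after 30 min at room temperature.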

[7] = target: Thyrotropin receptor (Homo sapiens) (UniProt P16473); assay: qHTS assay to identify small molecule agonists of the thyroid stimulating hormone receptor (TSHR) signaling pathway (AID 1224843; calls by dose curve; further: nearly all actives have a fitted effect of over 45% in size)
In short: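 Cell line HEK293 with TSHR; density 800/well. Exposure 30 min RT. Readout HTRF cAMP (cAMP-d2/anti-cAMP-cryptate), 1 h RT before reading.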

[8] = qHTS assay to identify small molecule agonists of the hypoxia (HIF-1) signaling pathway - cell viability counter screen (AID 1224844; calls by dose curve; further: nearly all actives have a fitted effect of over 50% in size)
In short: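 ME-180 HRE-bla cells, 2,000/well, 0.5% dialyzed FBS; 5 hr settle, 17 hr compound at 37C/5% CO2; CCF4-AM reporter read first, then CellTiter-Glo luminescence after 30 min RT.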

[9] = qHTS assay to identify small molecule antagonists of the estrogen related receptor signaling pathway with the pleiotropic PPARgamma coactivator (PGC) from Tox21 10K library - cell viability counter screen (AID 1224840; active means well fitted cell-killing curve with a large enough effect in the repeat runs, not every such curve was filed as active; further: nearly all actives have a fitted effect of over 40% in size)
In short: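 PGC/ERR cells, 2,000/well; 6 h pre-incubation 37 C/5% CO2; cpd in DMSO via pin tool; 17.5 h 37 C; CellTiter-Fluor, 30 min; fluorescence.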

[10] = qHTS assay to identify small molecule antagonists of the estrogen related receptor signaling pathway with the pleiotropic PPARgamma coactivator (PGC) from Tox21 10K library (AID 1224841; call rule not given here; further: series mostly up to about 92 µM; actives are mostly falling curves and most rising ones were filed inactive; nearly all actives have a fitted effect of over 50% in size)
In short: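 PGC/ERR cell line, 2,000 cells/well; 6 h pre-incubation 37 C/5% CO2; compounds (DMSO) pinned in; 18 h, 37 C; One-Glo, 30 min RT; luminescence.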
On the % scale 0 is the no-effect control and ±100 the full control effect.

Sequence of Nuclear receptor subfamily 1 group I member 3 (Homo sapiens) (Q14994 whole entry, looked up): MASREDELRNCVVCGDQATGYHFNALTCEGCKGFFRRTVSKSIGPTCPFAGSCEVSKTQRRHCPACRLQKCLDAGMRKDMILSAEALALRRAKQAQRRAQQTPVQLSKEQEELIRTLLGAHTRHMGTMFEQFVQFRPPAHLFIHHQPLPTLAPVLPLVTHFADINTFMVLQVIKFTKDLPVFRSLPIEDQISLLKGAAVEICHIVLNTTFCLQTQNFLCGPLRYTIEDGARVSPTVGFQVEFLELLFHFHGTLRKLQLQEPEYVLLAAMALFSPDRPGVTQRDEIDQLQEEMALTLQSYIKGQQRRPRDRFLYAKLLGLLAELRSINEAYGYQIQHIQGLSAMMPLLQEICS
Sequence of Luciferin 4-monooxygenase (Photinus pyralis) (P08659 whole entry, looked up): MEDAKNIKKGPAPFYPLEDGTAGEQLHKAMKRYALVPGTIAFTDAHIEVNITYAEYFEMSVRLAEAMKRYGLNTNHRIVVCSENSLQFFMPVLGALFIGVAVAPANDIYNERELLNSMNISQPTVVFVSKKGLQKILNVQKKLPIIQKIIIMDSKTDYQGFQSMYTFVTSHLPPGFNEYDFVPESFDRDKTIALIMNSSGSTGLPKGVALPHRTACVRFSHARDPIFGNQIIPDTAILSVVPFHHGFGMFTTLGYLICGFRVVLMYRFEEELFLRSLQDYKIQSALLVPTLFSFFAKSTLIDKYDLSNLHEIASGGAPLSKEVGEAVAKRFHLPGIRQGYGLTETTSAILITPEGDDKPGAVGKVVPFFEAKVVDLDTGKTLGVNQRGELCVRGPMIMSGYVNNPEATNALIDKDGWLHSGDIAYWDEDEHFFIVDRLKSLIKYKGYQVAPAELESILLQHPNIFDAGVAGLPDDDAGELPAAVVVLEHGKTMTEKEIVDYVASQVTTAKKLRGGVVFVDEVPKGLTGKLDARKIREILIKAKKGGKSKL
Sequence of Thyrotropin receptor (Homo sapiens) (P16473 whole entry, looked up): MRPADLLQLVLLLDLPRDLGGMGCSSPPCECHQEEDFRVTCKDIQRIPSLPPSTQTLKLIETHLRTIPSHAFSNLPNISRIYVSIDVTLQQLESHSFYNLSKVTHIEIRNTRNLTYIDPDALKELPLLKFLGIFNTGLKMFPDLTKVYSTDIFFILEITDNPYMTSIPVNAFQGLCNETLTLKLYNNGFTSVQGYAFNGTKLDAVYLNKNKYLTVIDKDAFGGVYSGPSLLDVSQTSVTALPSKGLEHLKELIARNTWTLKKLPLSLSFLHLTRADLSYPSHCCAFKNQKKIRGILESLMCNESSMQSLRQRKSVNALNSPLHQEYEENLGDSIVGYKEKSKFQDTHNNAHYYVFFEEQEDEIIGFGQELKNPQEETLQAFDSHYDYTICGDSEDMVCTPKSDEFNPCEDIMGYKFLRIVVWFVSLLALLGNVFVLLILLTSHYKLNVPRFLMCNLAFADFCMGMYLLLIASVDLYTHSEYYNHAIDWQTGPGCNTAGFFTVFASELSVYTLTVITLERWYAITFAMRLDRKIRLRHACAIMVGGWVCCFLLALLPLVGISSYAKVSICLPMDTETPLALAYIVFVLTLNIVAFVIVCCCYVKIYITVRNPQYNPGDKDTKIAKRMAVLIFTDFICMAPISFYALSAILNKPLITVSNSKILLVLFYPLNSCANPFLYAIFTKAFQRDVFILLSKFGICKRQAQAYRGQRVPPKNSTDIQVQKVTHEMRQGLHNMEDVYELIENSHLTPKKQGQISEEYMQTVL

COc1ccc2cc1Oc1cc3c(cc1OC)CC[N+](C)(C)[C@H]3Cc1ccc(cc1)Oc1c(OC)c(OC)cc3c1[C@@H](C2)[N+](C)(C)CC3
inactive: Potency [1] | outcome [2] | outcome [3] | Potency [4] | Potency [5] | Potency [6] | Potency [7] | Potency [8]

CCOC(=O)c1cnc2c(cnn2CC)c1NN=C(C)C
inactive: Potency [1] | outcome [2] | outcome [3] | Potency [4] | Potency [5] | outcome [9] | Potency [8]

Nc1c2c(nc3c1CCC3)CCCC2
inactive: Potency [1] | outcome [2] | outcome [3] | Potency [4] | Potency [5] | Potency [10] | Potency [6] | Potency [8]

O=[N+]([O-])c1ccc(/C=N\O)o1
inactive: Potency [1] | outcome [2] | outcome [3] | Potency [4] | outcome [9] | Potency [8]

CC(C)C[C@@H](N)C(=O)O
inactive: activity change, negative = inhibition [1] -3.09% [at 23.6 µM] | viability change, negative = cytotoxic [2] 3.64% [at 19 µM] | activity change, negative = cytotoxicity [3] 0.137% [at 19 µM] | activity, negative = inhibition [4] 4.78% [at 19 µM] | viability change, negative = cytotoxic [9] -8.03% [at 19 µM] | activity, negative = inhibition [10] 0.755% [at 19 µM] | activation [6] -0.0839% [at 19 µM] | activation [7] -1.78% [at 19 µM] | activity change, negative = cytotoxicity [8] 2.77% [at 15.8 µM]

CC(=O)c1cnccn1
inactive: Potency [1] | outcome [2] | outcome [3] | Potency [4] | outcome [9] | Potency [7] | Potency [8]

C=C(C)C(=O)OCC1CCCO1 (stereo unspecified)
inactive: Potency [1] | outcome [2] | outcome [3] | Potency [4] | Potency [5] | Potency [8]

O=S(=O)(O)c1cccc(S(=O)(=O)O)c1
inactive: Potency [1] | outcome [2] | outcome [3] | Potency [4] | outcome [9] | Potency [10] | Potency [6] | Potency [7] | Potency [8]

OCCc1ccccn1
inactive: Potency [1] | outcome [2] | outcome [3] | Potency [4] | Potency [5] | outcome [9] | Potency [8]

C[N+]1(CC2COC(c3ccccc3)(c3ccccc3)O2)CCCCC1 (stereo unspecified)
inactive: activity change, negative = inhibition [1] -3.43% [at 23.6 µM] | viability change, negative = cytotoxic [2] 1.16% [at 19 µM] | activity change, negative = cytotoxicity [3] 4.57% [at 19 µM] | activity, negative = inhibition [4] -9.35% [at 19 µM] | viability change, negative = cytotoxic [9] -2.82% [at 19 µM] | activation [6] 0.389% [at 19 µM] | activity change, negative = cytotoxicity [8] 0.991% [at 15.8 µM]

CC1=C(C/C=C(\C)CCC[C@H](C)CCC[C@H](C)CCCC(C)C)C(=O)c2ccccc2C1=O
inactive: Potency [1] | outcome [2] | outcome [3] | Potency [4] | outcome [9] | Potency [10] | Potency [6] | Potency [7] | Potency [8]

Cc1ncc(COP(=O)(O)O)c(C=O)c1O
inactive: Potency [1] | outcome [2] | outcome [3] | Potency [4] | outcome [9] | Potency [7] | Potency [8]

CC(C)NNC(=O)c1ccncc1
inactive: Potency [1] | outcome [2] | outcome [3] | outcome [9] | Potency [7] | Potency [8]

Cc1onc(-c2c(Cl)cccc2Cl)c1C(=O)Cl
inactive: Potency [1] | outcome [2] | Potency [4] | Potency [5] | outcome [9] | Potency [7] | Potency [8]

CC1=CC(=O)[C@H]2C[C@@H]1C2(C)C
inactive: Potency [1] | outcome [2] | outcome [3] | Potency [8]

NC(=O)NC1N=C([O][Al])NC1=O (stereo unspecified)
inactive: Potency [1] | outcome [2] | outcome [3] | outcome [9] | Potency [7] | Potency [8]

COc1ccccc1OCC1CNC(=O)O1 (stereo unspecified)
inactive: Potency [1] | outcome [2] | Potency [4] | Potency [5] | outcome [9] | Potency [6] | Potency [7] | Potency [8]

CCOC(=O)c1ccccc1
inactive: Potency [1] | outcome [2] | outcome [3] | outcome [9] | Potency [10] | Potency [6] | Potency [8]

CCC1C(=O)OCC1Cc1cncn1C (stereo unspecified)
inactive: Potency [1] | outcome [2] | outcome [3] | Potency [7] | Potency [8]

CCCn1cc[n+](C)c1C
inactive: Potency [1] | outcome [2] | outcome [3] | outcome [9] | Potency [8]

CN1[C@@H]2CC[C@H]1CC(OC(=O)C(O)c1ccccc1)C2 (stereo partly specified)
inactive: Potency [1] | outcome [2] | outcome [3] | Potency [5] | Potency [6] | Potency [7] | Potency [8]

CCN1C=CN(C)C1C (stereo unspecified)
inactive: Potency [1] | outcome [2] | outcome [3] | outcome [9] | Potency [6] | Potency [7] | Potency [8]

O=CN(CCO)CCO
inactive: Potency [1] | outcome [2] | outcome [3] | outcome [9] | Potency [10] | Potency [6] | Potency [7] | Potency [8]

O=C(O)CNC(=O)c1ccc(CO)o1
inactive: Potency [1] | outcome [2] | outcome [3] | Potency [8]

CC[N+](CC)(CC)CCOc1cccc(OCC[N+](CC)(CC)CC)c1OCC[N+](CC)(CC)CC
inactive: Potency [1] | outcome [2] | Potency [4] | Potency [5] | outcome [9] | Potency [7] | Potency [8]

C1CCC2(CCCCO2)OC1
inactive: Potency [1] | outcome [2] | Potency [4] | Potency [5] | outcome [9] | Potency [7] | Potency [8]

CC(=O)OCC(=O)[C@@]1(O)[C@H](C)C[C@H]2[C@@H]3CCC4=CC(=O)C=C[C@]4(C)[C@@]3(F)[C@@H](O)C[C@@]21C
inactive: Potency [1] | outcome [2] | outcome [3] | outcome [9] | Potency [10] | Potency [6] | Potency [7] | Potency [8]

O=C(O)CNC(=O)c1ccccc1
inactive: Potency [1] | outcome [2] | outcome [3] | outcome [9] | Potency [7] | Potency [8]

CCOc1c(N2CCOCC2)cnn(C)c1=O
inactive: Potency [1] | outcome [2] | outcome [3] | Potency [7]
